# Measurements: PubChem BioAssay
# Target: Left-right determination factor 2 (Homo sapiens) (UniProt O00292)
# Test: LEFTY2 binders on small-molecule microarrays, primary screen, biochemical, small-molecule microarray, 635 nm fluorescence scan (AID 1110)
# Conditions: LEFTY2 binding, higher = more signal
# Sequence of Left-right determination factor 2 (Homo sapiens) (O00292 whole entry, looked up): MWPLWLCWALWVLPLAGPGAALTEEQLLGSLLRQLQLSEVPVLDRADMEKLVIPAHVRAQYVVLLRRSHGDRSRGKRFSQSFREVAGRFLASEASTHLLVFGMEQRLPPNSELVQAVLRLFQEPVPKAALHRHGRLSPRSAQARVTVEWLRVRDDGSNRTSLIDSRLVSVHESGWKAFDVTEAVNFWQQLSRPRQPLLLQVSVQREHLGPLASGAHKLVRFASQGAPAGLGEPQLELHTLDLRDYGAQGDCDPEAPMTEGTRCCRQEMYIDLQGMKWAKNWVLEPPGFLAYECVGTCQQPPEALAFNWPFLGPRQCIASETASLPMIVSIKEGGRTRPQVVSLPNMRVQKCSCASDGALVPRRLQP
row,Compound,composite z-score
1,COc1cc(C(O)C2C=CC3C(=O)N(C)C(=O)C3N2NC(=O)OC(C)(C)C)cc(OC)c1OC (configuration not stated),0.0493
2,COc1ccc([Si](C)(C)[C@@H]2[C@@H](CC(=O)N(CCO)Cc3ccccc3)O[C@]3(C(=O)N(C)c4c(Br)cc(C)cc43)[C@H]2C)cc1,0.661
3,COC(=O)[C@@]1(Cc2ccccc2)[C@H]2c3cc(C(=O)N(C)C)n(Cc4ccccn4)c3C[C@H]2CN1C(=O)c1ccccc1,-0.0545
4,O=C1NC(=O)C2C1C=CC(C(O)CCc1ccccc1)N2Nc1ccccn1 (configuration not stated),-0.0953
5,CCOC(=O)C1=CCC(c2cccc(Cl)c2)O1 (configuration not stated),0.005
6,C=C(COC)C(=O)CC[C@H](OC(=O)c1ccccc1-c1ccccc1C(=O)O)c1ccc(CO)o1,0.27
7,N#Cc1ccc(NN2C(C(O)c3ccco3)C=CC3C(=O)N(c4ccccc4)C(=O)C32)cc1 (configuration not stated),-0.0879
8,COC(=O)C(CC#Cc1ccc2c(c1)[C@]1(C(=O)N2)[C@H](C(=O)N2CCc3cc(OC)c(OC)cc3C2)[C@H]2C(=O)O[C@H](c3ccccc3)[C@H](c3ccccc3)N2[C@@H]1c1ccc(OCCO)cc1)C(=O)OC,0.633

# Target: Calmodulin-1 (Homo sapiens) (UniProt P0DP23)
# Test: CALM1 binders on microarrays, EGTA buffer, profiling panel, biochemical, small-molecule microarray, Cy5-labelled CALM1 (AID 1111);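 also: labelled calmodulin applied in Tris saline Tween buffer holding calcium plus EGTA and DTT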
# Conditions: Cy5-CALM1 binding fluorescence, higher = more signal
row,Compound,composite z-score
1,CCCCC(CC)C(O)C1C=CC2C(=O)NC(=O)C2N1Nc1ccccn1 (configuration not stated),1.07
2,CC(C)C[C@@H]1NC(=O)[C@@H]2C[C@H](C(=O)NCCCC[N+](C)(C)C)[C@H](c3cccc(OCCO)c3)N2C1=O,-0.863
3,COCCOC(=O)N1C(=O)[C@@]2(c3ccccc31)[C@H](c1ccccc1OCCO)N1[C@H](c3ccccc3)[C@H](c3ccccc3)OC(=O)[C@H]1[C@@H]2C(=O)N1CCc2cc(OC)c(OC)cc2C1,1.29
4,CN1C(=O)C2C=CC(C(O)COCc3ccccc3)N(Nc3ccccc3)C2C1=O (configuration not stated),-0.0981
5,[N-]=[N+]=NCc1ccccc1[C@H]1OC(c2ccc(OCCCO)cc2)=N[C@@]1(Cc1ccccc1N=[N+]=[N-])C(=O)NCCN1CCOCC1,1.19
6,C[N+](C)(C)CCCCNC(=O)[C@H]1C[C@H]2C(=O)NCC(=O)N2[C@H]1c1ccc(O)cc1,-1.08
7,Cc1ccc(F)cc1S(=O)(=O)N[C@@H]1CCN(C(=O)c2ccc(OC(C)C)cc2)C1,0.237
8,COCCOC(=O)N1C(=O)[C@@]2(c3ccccc31)[C@H](c1ccc(OCCO)cc1)N1[C@H](c3ccccc3)[C@H](c3ccccc3)OC(=O)[C@H]1[C@@H]2C(=O)NC[C@H](O)c1ccccc1,0.718
9,CCCCC=C[C@@H](NC(=O)CCc1ccccc1)c1ccccc1,0.504
10,COc1ccc([Si](C)(C)[C@@H]2[C@@H](CCO)O[C@]3(C(=O)N(Cc4ccc(N5C(=O)c6ccccc6Oc6ccccc65)cc4)c4ccccc43)[C@H]2C)cc1,0.322
11,CC[C@@H]1[C@@H]2C3C(=O)N(CC)C(=O)C3CC(=O)[C@@H]2[C@H](c2ccc(C)cc2)N1S(=O)(=O)c1ccc(C)cc1 (some centres not stated),0.742
12,COCCOC(=O)N1C(=O)[C@@]2(c3cc(C#CC4(O)CCCCCC4)ccc31)[C@H](C(=O)N1CCc3cc(OC)c(OC)cc3C1)[C@H]1C(=O)O[C@H](c3ccccc3)[C@H](c3ccccc3)N1[C@@H]2c1ccccc1OCCO,1.02
13,COc1ccc(C#Cc2ccc3c(c2)[C@]2(C(=O)N3)[C@H](C(=O)O)[C@H]3C(=O)O[C@H](c4ccccc4)[C@H](c4ccccc4)N3[C@@H]2c2ccc(OCCO)cc2)cc1,2.25
14,COc1ccc(C#Cc2ccc3c(c2)[C@]2(C(=O)N3)[C@H](c3ccc(OCCO)cc3)N3[C@H](c4ccccc4)[C@H](c4ccccc4)OC(=O)[C@H]3[C@@H]2C(=O)N2CCN(c3ncccn3)CC2)cc1,1.91
15,[N-]=[N+]=NCc1ccccc1[C@H]1OC(c2ccc(OCCCO)cc2)=N[C@@]1(Cc1ccccc1N=[N+]=[N-])C(=O)N1CCCCC1,1
16,CCCC=C(CCC)[C@@H](NS(=O)(=O)c1ccccc1)c1ccc(C(F)(F)F)cc1,1.73
17,COc1cc2c(cc1OC)CN(C(=O)[C@@H]1[C@H]3C(=O)O[C@H](c4ccccc4)[C@H](c4ccccc4)N3[C@H](c3ccc(O)cc3)[C@@]13C(=O)Nc1ccc(C#CCNC(N)=O)cc13)CC2,0.186
18,COc1ccc([Si](C)(C)[C@@H]2[C@@H](CCO)O[C@]3(C(=O)N(Cc4cccc(N5C(=O)COc6ccccc65)c4)c4ccccc43)[C@H]2C)cc1,1.06
19,C=CC[C@@]1(C(=O)NCCN2CCOCC2)N=C(c2ccc(OCCCO)cc2)O[C@@H]1c1ccccc1,-0.0984
